Assay results reported in PubChem BioAssay (NCATS).
Results filed as inconclusive are left out. Where a call stands in place of a potency, no number is given. The source made the active and inactive calls. Calls come from the whole dose curve; as a rule, active = well fitted inhibition curve with a large enough effect; inconclusive = small, poorly fitted or top-dose-only effect; inactive = flat fitted curve, though single readings scatter.

Test system: CP217
Assay: qHTS profiling for inhibitors of Plasmodium falciparum proliferation (AID 504749); note: nearly all actives have a fitted effect of over 60% in size
Settings: P. falciparum in erythrocytes, SYBR Green DNA, 72 h; series mostly up to 28.7 µM
Procedure, shortened: (§1)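 Three-day growth assay of blood-stage parasites in erythrocytes (0.3% parasitemia, 2.5% hematocrit) at 37 C, 5% CO2, quantified by SYBR Green DNA staining after overnight detergent lysis.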
Potency is the fitted concentration of half-maximal effect.

Row | SMILES | Potency
1 | Cc1cc2c(cc1S(N)(=O)=O)S(=O)(=O)CCC2 | inactive
2 | NC1CCN(c2cccc(Cl)n2)CC1 | inactive
3 | CCOC(CN1CCN(CC(C)C(=O)c2ccccc2)CC1)c1ccccc1 (stereo not drawn) | inactive
4 | CC(C)(C)C(=O)C(Oc1ccc(Cl)cc1)n1ccnc1 (stereo not drawn) | 10 µM (active)
5 | CCCc1c(OCCCCc2nn[nH]n2)ccc(C(C)=O)c1O | inactive
6 | CCCCN1CCCC[C@H]1C(=O)Nc1c(C)cccc1C | inactive
7 | CN1CCCCC1CCN1c2ccccc2Sc2ccc(S(C)=O)cc21 (stereo not drawn) | inactive
8 | c1ccc(CN(CC2=NCCN2)c2ccccc2)cc1 | inactive
9 | CC(CN1c2ccccc2Sc2ccccc21)N(C)C (stereo not drawn) | inactive
10 | O=C1NS(=O)(=O)c2ccccc21 | inactive
11 | CNCCC(Oc1ccc(C(F)(F)F)cc1)c1ccccc1 (stereo not drawn) | inactive
12 | Cc1cc(N)c2ccccc2[n+]1CCCCCCCCCC[n+]1c(C)cc(N)c2ccccc21 | 0.447 µM (active)
13 | CCCCOc1cc(C(=O)OCCN(CC)CC)ccc1N | inactive
14 | CN(C)CCN(Cc1ccccc1)c1ccccn1 | inactive

Test system: CP237
Assay: as above
Settings: P. falciparum in erythrocytes, SYBR Green DNA, 72 h; series mostly up to 28.7 µM
Procedure, shortened: as §1

Row | SMILES | Potency
15 | Cc1cc2c(cc1S(N)(=O)=O)S(=O)(=O)CCC2 | inactive
16 | CCOc1nc2cccc(C(=O)O)c2n1Cc1ccc(-c2ccccc2-c2nn[nH]n2)cc1 | inactive
17 | NC1CCN(c2cccc(Cl)n2)CC1 | 12.6 µM (active)
18 | CC(C(O)c1ccc(O)cc1)N1CCC(Cc2ccccc2)CC1 (stereo not drawn) | 8.91 µM (active)
19 | CNC(=O)Oc1ccc2c(c1)[C@]1(C)CCN(C)[C@@H]1N2C | 4.47 µM (active)
20 | CSc1ccc2c(c1)N(CCC1CCCCN1C)c1ccccc1S2 (stereo not drawn) | 10 µM (active)
21 | CC(C)(C)C(=O)C(Oc1ccc(Cl)cc1)n1ccnc1 (stereo not drawn) | 7.08 µM (active)
22 | C[C@]12C[C@H](O)[C@H]3[C@@H](CCC4=CC(=O)CC[C@@]43C)[C@@H]1CC[C@@H]2C(=O)CO | inactive
23 | CCN(CC)CCNC(C(=O)OCCC(C)C)c1ccccc1 (stereo not drawn) | 3.16 µM (active)
24 | CCCc1c(OCCCCc2nn[nH]n2)ccc(C(C)=O)c1O | inactive
25 | CCCCN1CCCC[C@H]1C(=O)Nc1c(C)cccc1C | 8.91 µM (active)
26 | Nc1ccc(S(=O)(=O)Nc2ccc(Cl)nn2)cc1 | inactive
27 | O=C1NS(=O)(=O)c2ccccc21 | inactive
28 | CNCCC(Oc1ccc(C(F)(F)F)cc1)c1ccccc1 (stereo not drawn) | inactive
29 | NC(=O)N/N=C/c1ccc([N+](=O)[O-])o1 | 10 µM (active)
30 | Cc1cc(N)c2ccccc2[n+]1CCCCCCCCCC[n+]1c(C)cc(N)c2ccccc21 | 0.126 µM (active)
31 | CCCCOc1cc(C(=O)OCCN(CC)CC)ccc1N | inactive
32 | CN(C)CCN(Cc1ccccc1)c1ccccn1 | 5.01 µM (active)
33 | CNCCCC1c2ccccc2C=Cc2ccccc21 | inactive
